# Most compounds without a hit are left out; they make up all but 3.4% or so of the library.
# esBAF inh: inhibitors of esBAF chromatin remodeling in mouse ES cells; Bmi1-luciferase knock-in reporter, 24 h; 100% = twice the neutral-well signal; AID 602393; reporter increase, % at 12.5 µM; 350,000 compounds, 2% hits; in the data active means activation above about 40%;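 further: 0% = median of the plate's neutral control wells and 100% = double that signal; a rise in the Bmi1 reporter signal indicates esBAF inhibition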
# HSF1 inh: HSF1 inhibition; activity change, negative = inhibition, % at 7.5 µM (by protocol); AID 2098; 300,000 compounds, 0.77% hits; NIH3T3-HGL HSE-luciferase, MG132-induced, luminescence 8 h; stronger effect = lower value;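 active means more than half of replicate wells show activity change below -50%, luminescence cut by over half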;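 further: luciferase reports HSF-1 transcriptional activity via heat shock element; 0% = median of DMSO wells and -100% = zero luminescence signal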
# HSF-1 act: increases HSF-1 driven luciferase reporter signal. NIH3T3-HGL HSF-1 luciferase reporter, MG132, 8 h; 100% = twice DMSO control signal. activation, % at 9 µM. 300,000 compounds, 1.7% hits. AID 504408;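 active means mean replicate activation of at least 50% with a set share of replicates each reaching 50%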;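 further: 0% = median of the neutral control wells and 100% = twice that signal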
# Vif imaging: blocks HIV Vif function | inhibition, % at 7.49 µM | HEK293T cells, Vif self-association by quenched fluorescence, imaging, 24 h | 340,000 compounds, 0.35% hits; in the data active means inhibition above about 50%, passing the limit was not always enough
# Active calls of the source: *; ? = inconclusive; . = no result given.
SMILES,esBAF inh,HSF1 inh,HSF-1 act,Vif imaging
S=c1[nH]nc(-c2ccncc2)n1/N=C/C(Cl)=C\c1ccccc1,.,39,78*,4
O=C(NC1=NCCS1)C1COc2ccccc2O1 (centres undefined),.,-51*,-59,-4
CCCC#Cc1cnc2c(c1)C(=O)N([C@H](C)CO)C[C@@H](C)[C@H](CN(C)C(=O)CCN1CCCCC1)O2,-4,.,.,.
C[C@H]1CN([C@@H](C)CO)S(=O)(=O)c2ccc(C#CC3CC3)cc2O[C@H]1CN(C)CC1CC1,8,.,.,.
O=C(Nc1ccccc1)Nc1ccc2c(c1)CCC2,49*,11,21,-5
O=C(Nc1ccc2ccccc2c1)c1ccccc1F,-4,29,56*,1
O=C(CCCc1ccccc1)Nc1ccccc1[N+](=O)[O-],53*,14,18,1
O=C1c2cccc3c([N+](=O)[O-])ccc(c23)C(=O)N1c1ccccn1,-3,-68*,-68,113*
O=C(Nc1ccc(Cl)c([N+](=O)[O-])c1)c1ccco1,5,2,0,24
C[C@H](CO)N1C[C@H](C)[C@@H](CN(C)Cc2ccc(Oc3ccccc3)cc2)Oc2ccc(NC(=O)CCN3CCOCC3)cc2CC1=O,2,.,.,.
COc1ccc(NC(=O)Cc2ccccc2)cc1,57*,10,13,.
CN(C)CC(=O)Nc1ccc2c(c1)[C@H]1C[C@@H](CC(=O)NCc3ccccc3F)O[C@@H](CO)[C@H]1O2,-3,.,.,.
C[C@H](CO)N1C[C@H](C)[C@@H](CN(C)Cc2ccc(Oc3ccccc3)cc2)Oc2c(NS(=O)(=O)c3cccs3)cccc2C1=O,-5,.,.,.
FC(F)(F)c1nnc2ccc(N3CCCCC3)nn12,.,2,17,-4
COc1cccc2sc(Nc3nc(-c4ccccn4)cs3)nc12,?,100,128*,-8
Cc1ccnc(Sc2ccc([N+](=O)[O-])cc2[N+](=O)[O-])n1,-2,97,131*,-7
C[C@H]1CN([C@@H](C)CO)C(=O)c2cccc(NS(=O)(=O)c3cn(C)cn3)c2O[C@H]1CN(C)Cc1ccc(Oc2ccccc2)cc1,0,.,.,.
CC(C)COCC(O)CCC(=O)NNC(=S)Nc1ccccc1 (centres undefined),.,-13,7,-1
N#Cc1cc2ccccc2nc1SCC(=O)Nc1ccccc1N1CCOCC1,-3,24,71*,-9
N#Cc1nc(-c2ccc(Cl)cc2)oc1NCc1ccco1,52*,26,47,-4
C[C@H](CO)N1C[C@H](C)[C@H](CN(C)C(=O)NC2CCCCC2)Oc2ccc(NC(=O)Cc3ccccc3)cc2CC1=O,3,.,.,.
CN(C)c1ccc(/C=C(\C#N)c2ccccn2)cc1,.,39,39,1
O=C(O)c1ccc(-c2ccccc2Cl)o1,-3,-1,13,7
CSc1ccc(N2C(=O)NC3(CCCCC3)C2=O)cc1,62*,12,18,.
COc1ccccc1S(=O)(=O)N[C@@H]1C=C[C@@H](CC(=O)N2CCCCC2)O[C@H]1CO,-2,.,.,.
SMILES,esBAF inh,HSF1 inh,HSF-1 act,Vif imaging
Cc1ccc(C2=NN(S(C)(=O)=O)C(c3ccc4c(c3)OCO4)C2)cc1 (centres undefined),.,55,80*,.
CC(C)n1c(CNC(=O)c2ccccc2F)nnc1SCC(=O)NC1CCCCC1,-11,.,.,53*
Cc1cccc(C(=O)OCC(=O)c2ccc3c(c2)OCO3)c1O,6,45,66*,.
O=C(Cc1ccc(Cl)c(Cl)c1)OCC(=O)c1ccc[nH]1,-5,-4,-5,23
O=C(CC(F)(F)F)N1C[C@H]2[C@@H](c3ccccc31)[C@H](CO)N2CC1CCOCC1,-6,.,.,.
CCOC(=O)/C(=C\c1ccc(OC(F)F)cc1)C1=Nn2c(nnc2-c2ccc(Cl)cc2)SC1,.,-83*,-83,3
Cc1nnc(SCC(=O)c2cc(C)n(-c3ccc4c(c3)OCO4)c2C)s1,70*,-7,33,-38
C[C@@H]1CN([C@@H](C)CO)C(=O)Cc2cc(NS(C)(=O)=O)ccc2O[C@@H]1CN(C)Cc1ccc(Oc2ccccc2)cc1,1,.,.,.
COc1ccc(S(=O)(=O)Nc2cccc3c2O[C@H](CN(C)C)[C@H](C)CN([C@H](C)CO)C3=O)cc1,-1,.,.,.

# Bioassay records from PubChem.
